# Test results published in PubChem BioAssay (NCATS).
# Several values for one entry are separate records, joined by “and”; a condition that tells them apart may be missing. Equal entries are not always repeated. Results filed as inconclusive are left out. Values without a mark were called inactive. Activity calls are given as the source filed them. Calls follow the shape of the dose curve; as a rule, active = well fitted inhibition curve with a large enough effect; inconclusive = small, poorly fitted or top-dose-only effect; inactive = flat fitted curve, though single readings scatter.
# Experiments:
# W2 = test: qHTS profiling for inhibitors of Plasmodium falciparum proliferation (AID 504749); conditions: P. falciparum in erythrocytes, SYBR Green DNA, 72 h; series mostly up to 28.7 µM
# Procedure, shortened: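 SYBR Green fluorescence (ex 485 nm, em 535 nm) reports parasite DNA after 72 h compound exposure of infected red cells at 0.3% parasitemia, 2.5% hematocrit; signal normalized to 0.29 uM artemisinin and vehicle wells.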
# CRL-7250 = normal cell line; test: Cytotoxic Profiling of Annotated Libraries Using Quantitative High-Throughput Screening (AID 1296008); conditions: Five cell lines viability, CellTiter-Glo ATP luminescence, 48-72 h; max response: hits give low values; as to max response: % is scaled to controls: 0 for no effect and ±100 for the full control effect
# Procedure, shortened: (§1)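 Cells exposed to compounds for 48 or 72 hr at 37 degrees Celsius. Viability read as ATP-coupled luminescence with CellTiter-Glo after 10 min at room temperature.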
# HEK293 = test: as above; conditions: Five cell lines viability, CellTiter-Glo ATP luminescence, 48-72 h; max response: hits give low values
# Procedure, shortened: as §1
# HaCat [1] = test: as above; conditions: Five cell lines viability, CellTiter-Glo ATP luminescence, 48-72 h; max response: hits give low values
# Procedure, shortened: as §1
# KB-3-1 = test: as above; conditions: Five cell lines viability, CellTiter-Glo ATP luminescence, 48-72 h; max response: hits give low values
# Procedure, shortened: as §1
# NIH3T3 = test: as above; conditions: Five cell lines viability, CellTiter-Glo ATP luminescence, 48-72 h; max response: hits give low values
# Procedure, shortened: as §1
# MCC-13 = test: qHTS assay to identify novel small-molecules to repurpose for Merkel cell carcinoma treatment (AID 1296009); conditions: MCC and control cell lines, CellTiter-Glo viability, 72 h; series mostly up to 46 µM; as to activity change, negative = cytotoxicity: % is scaled to controls: 0 for no effect and ±100 for the full control effect
# Procedure, shortened: (§2)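 CellTiter-Glo luminescence after 72 hr compound exposure at 37 degree celsius gave cell viability. Libraries NPC and MIPE were run as 8- and 11-point dose responses; RLUs normalized to DMSO (negative) and no-cell (cytotoxicity) controls.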
# HACAT [2] = test: as above; conditions: MCC and control cell lines, CellTiter-Glo viability, 72 h; at 44.8 µM (top of the series) unless noted
# Procedure, shortened: as §2
# HEK293T = test: as above; conditions: MCC and control cell lines, CellTiter-Glo viability, 72 h; at 44.8 µM (top of the series) unless noted
# Procedure, shortened: as §2
# MCC-26 = test: as above; conditions: MCC and control cell lines, CellTiter-Glo viability, 72 h; series mostly up to 46 µM
# Procedure, shortened: as §2
# Also: nearly all actives have a fitted effect of over 60% in size.
# Potency is read from the fitted curve at half-maximal effect.
compound,measurement,setting,value
Nc1cc(-c2ccncc2)c[nH]c1=O,Potency,W2,inactive
same,outcome,CRL-7250,inactive
same,max response,HEK293,1.99%
same,max response,HaCat [1],3.01%
same,max response,KB-3-1,4.08%
same,max response,NIH3T3,-0.0001%
same,Potency,MCC-13,inactive
Nc1ccc([N+](=O)[O-])cc1O,max response,KB-3-1,10.6%
CN1[C@@H]2CC[C@H]1CC(OC(=O)C(CO)c1ccccc1)C2 (stereo not given in full),max response,KB-3-1,-5.74% and -6.73% and 8.38%
CCCCCCCCCCCCCCCCCC(=O)O,Potency,W2,inactive
same,outcome,HEK293,inactive
same,outcome,HaCat [1],inactive
same,max response,KB-3-1,-8.88%
same,max response,NIH3T3,-5.96%
same,outcome,HACAT [2],inactive
same,outcome,HEK293T,inactive
same,Potency,MCC-13,inactive
Cc1onc(-c2c(F)cccc2Cl)c1C(=O)N[C@@H]1C(=O)N2[C@@H]1SC(C)(C)[C@@H]2C(=O)O,max response,CRL-7250,-6.01%
same,outcome,HEK293,inactive
same,max response,KB-3-1,3.63% and 6.4%
same,outcome,KB-3-1,inactive
same,max response,NIH3T3,-7.78%
same,outcome,HEK293T,inactive
CS(=O)(=O)c1ccc(-n2nc(C(F)(F)F)cc2-c2ccc(F)cc2)cc1,max response,HEK293,1.42%
same,outcome,HaCat [1],inactive
same,max response,NIH3T3,-2.48%
same,outcome,HACAT [2],inactive
Cc1cc(O)c2ccccc2c1O,Potency,W2,9.53 µM (active)
same,max response,CRL-7250,-18%
same,outcome,HaCat [1],inactive
same,max response,KB-3-1,6.5%
same,outcome,HACAT [2],inactive
same,Potency,MCC-13,inactive
same,Potency,MCC-26,inactive
O=C(OCc1ccccc1)c1ccccc1,Potency,W2,inactive
same,max response,HEK293,-2.07%
same,max response,HaCat [1],4.92%
same,max response,KB-3-1,3.34%
same,max response,NIH3T3,0.848%
same,Potency,MCC-13,inactive
COc1cc(CNC(=O)CCCC/C=C/C(C)C)ccc1O,Potency,W2,inactive
same,max response,CRL-7250,3.92%
same,max response,HEK293,-1.55%
same,max response,KB-3-1,-0.699%
same,outcome,KB-3-1,inactive
same,max response,NIH3T3,-2.4%
CN(C)[C@@H]1C(=O)C(C(=O)NCN2CCCC2)=C(O)[C@@]2(O)C(=O)C3=C(O)c4c(O)cccc4[C@@](C)(O)C3C[C@@H]12 (stereo not given in full),max response,HaCat [1],-12.7%
same,max response,KB-3-1,3.68% and -3.42%
same,max response,NIH3T3,1.26%
same,Potency,MCC-13,inactive
same,Potency,MCC-26,inactive
O=C(O)Cc1cccc(-c2cc(CCCCCCc3ccc(O[C@H]4O[C@H](CO)[C@@H](O)[C@H](O)[C@@H]4O)c(-c4cccc(CC(=O)O)c4)c3)ccc2O[C@H]2O[C@H](CO)[C@@H](O)[C@H](O)[C@@H]2O)c1,max response,HEK293,1.99%
same,max response,HaCat [1],-11.5%
same,outcome,KB-3-1,inactive
same,max response,NIH3T3,2.37%
same,"activity change, negative = cytotoxicity",MCC-13,9.04% [at 0.597 µM]
same,"activity change, negative = cytotoxicity",MCC-26,4.83% [at 0.597 µM]
c1ccc(CCNc2nc(-c3ccccc3)cs2)cc1,Potency,HEK293,11.9 µM (active)
same,outcome,HaCat [1],inactive
same,max response,KB-3-1,-17.2%
same,max response,NIH3T3,-13.6%
same,outcome,HACAT [2],inactive
same,Potency,MCC-13,inactive
CC(N)C(=O)OC(C)(C)Cc1ccc(Cl)cc1 (stereo not given),Potency,W2,4.26 µM (active)
same,max response,CRL-7250,4.4%
same,outcome,HaCat [1],inactive
same,max response,NIH3T3,-1.5%
same,outcome,HACAT [2],inactive
same,Potency,MCC-13,inactive
same,Potency,MCC-26,inactive
CN(C)c1ccc(N=NS(=O)(=O)O)cc1,max response,HaCat [1],-1.75%
same,max response,KB-3-1,-10.4%
same,max response,NIH3T3,2.87%
same,Potency,MCC-13,inactive
same,Potency,MCC-26,inactive
COC(=O)C1=C(C)NC(C)=C(C(=O)OCC(C)=O)C1c1ccccc1[N+](=O)[O-] (stereo not given),outcome,HEK293,inactive
same,outcome,HaCat [1],inactive
same,max response,NIH3T3,-4.97%
same,outcome,HACAT [2],inactive
same,outcome,HEK293T,inactive
N=C1N=C(N)c2cc3ccccc3cc21,Potency,CRL-7250,17.2 µM (active)
same,Potency,HEK293,19.3 µM (active)
same,Potency,NIH3T3,10.9 µM (active)
same,Potency,MCC-13,43.3 µM (active)
CCCCC1C(=O)N(c2ccccc2)N(c2ccc(O)cc2)C1=O (stereo not given),Potency,HEK293,4.73 µM (active)
same,max response,KB-3-1,-9.78%
same,Potency,NIH3T3,15 µM (active)
same,Potency,MCC-13,9.44 µM (active)
Cc1c(C(=O)O)c(O)cc2c1C(=O)c1c(O)c([C@@H]3O[C@H](CO)[C@@H](O)[C@H](O)[C@H]3O)c(O)c(O)c1C2=O,max response,HEK293,-35.5%
same,max response,KB-3-1,-19.3%
same,max response,NIH3T3,-21.1%
same,Potency,MCC-13,inactive
same,Potency,MCC-26,inactive
CCCOC(=O)c1ccc(O)cc1,Potency,W2,inactive
same,max response,CRL-7250,4.61%
same,max response,HEK293,-6.34%
same,max response,KB-3-1,-6.63% and -13.7%
same,max response,NIH3T3,3.51%
same,Potency,MCC-13,inactive
same,Potency,MCC-26,inactive
O=Cc1ccc(O)c(O)c1O,Potency,HEK293,26.6 µM (active)
same,outcome,HaCat [1],inactive
same,outcome,HACAT [2],inactive
same,Potency,MCC-13,inactive
same,Potency,MCC-26,inactive
CCCCN(CC)c1nc(C)nc2c1c(C)cn2-c1c(C)cc(C)cc1C,max response,CRL-7250,-5.83%
same,max response,HaCat [1],4.42%
same,max response,KB-3-1,-14.3%
same,max response,NIH3T3,-2.65%
Nc1ccc(O)c([N+](=O)[O-])c1,max response,CRL-7250,4.51%
same,max response,HEK293,-8.71%
same,outcome,HaCat [1],inactive
same,outcome,HACAT [2],inactive [at 92 µM]
same,Potency,MCC-13,inactive
same,Potency,MCC-26,inactive
Cc1nc2ccccc2n1Cc1ccc(Cl)cc1,Potency,CRL-7250,2.11 µM (active)
same,Potency,HEK293,1.68 µM (active)
same,max response,KB-3-1,-8.87%
same,max response,NIH3T3,-22.4%
same,Potency,MCC-13,inactive
